In ChEMBL document CHEMBL3988442, “University of Dundee, Small-Polar-MMV Screening Library” (2021) one finds Percent Effect data, which are given here for 50 compounds.

The target of assay [1] is T1, Aspartate--tRNA(Asp/Asn) ligase (Mycobacterium tuberculosis (strain ATCC 25618 / H37Rv)) (UniProt P9WFW3). Further: in the data most compounds retested in dose-response had high values.
T1 sequence (whole entry): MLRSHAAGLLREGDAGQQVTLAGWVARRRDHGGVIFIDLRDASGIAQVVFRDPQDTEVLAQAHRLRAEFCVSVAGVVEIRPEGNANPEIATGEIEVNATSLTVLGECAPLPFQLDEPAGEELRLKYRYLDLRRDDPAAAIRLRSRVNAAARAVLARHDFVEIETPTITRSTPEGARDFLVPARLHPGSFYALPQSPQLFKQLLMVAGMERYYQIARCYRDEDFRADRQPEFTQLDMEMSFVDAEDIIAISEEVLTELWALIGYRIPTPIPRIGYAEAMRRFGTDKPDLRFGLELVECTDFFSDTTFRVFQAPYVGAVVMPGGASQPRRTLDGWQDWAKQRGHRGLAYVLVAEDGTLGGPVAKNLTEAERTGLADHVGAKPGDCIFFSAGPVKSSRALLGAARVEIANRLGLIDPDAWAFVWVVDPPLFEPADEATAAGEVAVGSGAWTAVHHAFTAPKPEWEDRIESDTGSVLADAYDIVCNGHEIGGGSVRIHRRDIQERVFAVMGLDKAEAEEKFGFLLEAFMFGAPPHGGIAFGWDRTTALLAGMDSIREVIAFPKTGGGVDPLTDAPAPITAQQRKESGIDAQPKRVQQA
Nature of the assay: Assay for Asp RNA synthetase-1 from Mycobacterium tuberculosis. On the set-up: scale not given: direction of the effect not stated beside the values. As to conditions: 30 µM. It is filed as functional.

The target in assay [2] is Shiga toxin 2 (Escherichia coli O157:H7) (UniProt P09385+P09386). Nature of the assay: E. coli 0.157:H7 Shiga Toxin SOP - stx2 screening assay. Type of assay: functional. On the set-up: scale not given: direction of the effect not stated beside the values. Conditions: 30 µM.

Consider `CCn1nc(C)c2nc(C(C)C)nc(NCCCO)c21`, for which the Percent Effect in assay [1] was 3.48%; in assay [2], -3.03%.
The like results for `O=C(Cn1nc(-c2cccs2)ccc1=O)N1CCCCCC1` were, in that order, 1.6% and -0.139%.
The like results for `Cc1nn(C)c(Cl)c1C1CCCN1C(=O)c1cc[nH]n1` (stereo not given) were, in that order, 3.04% and -8.07%.
For the compound `Cc1nn(-c2ccccc2)cc1C(=O)N1CCCC(n2cccn2)C1` (stereo not given), the Percent Effect was -5.22% in assay [1] and -27.4% in assay [2].
Taken in the same sequence, the figures for `O=C(Nc1ccc(F)cc1)N1C[C@H]2C[C@H](C(=O)N3CCOCC3)[C@@H](C1)O2` were 0.452% and -11.7%.
The like results for `CC(C)N1CCC(Cc2cncc(-c3ccccc3C(=O)O)n2)CC1` were, in that order, 1.34% and 6.75%.
On to `COCC(=O)N1CC[C@@H]2O[C@@H](COCc3csc(C)n3)CC[C@@H]21`, for which the Percent Effect in assay [1] was 7.78%; in assay [2], -9.07%.
Taken in the same sequence, the figures for `COC(=O)CNC(=O)CSCc1nc(O)c2c(C)c(C)sc2n1` were -0.261% and -18.2%.
As for `CCCNC(=O)c1ccc(NC(=O)c2cccc(OCC)c2)cc1`, the values for the Percent Effect in assay [1] and in assay [2] were 2.98% and -85.2%, respectively.
The like results for `O=S(=O)(NCC1CCN(c2ccccn2)CC1)c1ccccc1F` were, in that order, -0.51% and -13.6%.
The like results for `CCn1ncc2c1C(COCC1CC1)CN(S(=O)(=O)N(C)C)C2` (stereo not given) were, in that order, -1.37% and -9.58%.
Taken in the same sequence, the figures for `O=C(Nc1cccc(CNCc2csc(Br)c2)c1)C1CC1` were -0.759% and -73.7%.
With `Cn1nnc2c1CCN(CC1CC1)C2COCc1ccccc1` (stereo not given), the Percent Effect in assay [1] came out at 1.84%; in assay [2] it was 0.25%.
The like results for `Cc1csc(CNC(=O)NC2CCN(c3ncccn3)CC2)n1` were, in that order, 2.39% and -1.46%.
For the compound `NC(=O)N1CCC2(CC1)CN(Cc1cccnc1)C(=O)CO2`, the Percent Effect in assay [1] is 0.66%; in assay [2] it was -1.38%.
Taken in the same sequence, the figures for `O=C(c1cccnc1)N1C[C@@H]2CC[C@H](C1)N(Cc1cc(F)ccc1F)C2` were 5.92% and 1.2%.
The like results for `O=C(CSC1=NS(=O)(=O)c2cc(F)ccc2N1)Nc1cccc(Cl)c1` were, in that order, 4.04% and -1.14%.
The like results for `CN(C)Cc1ccnc(C2CCCN2Cc2ccncc2)n1` (stereo not given) were, in that order, -3.02% and -14.5%.
`Cc1cncc(C2CCCN(C(=O)c3cccn3C)C2)n1` (stereo not given): the Percent Effect in assay [1] was 1.84%; in assay [2], -12.2%.
The like results for `Cn1nc(C#N)c2c1CN(C(=O)c1cccnc1)CCC2` were, in that order, 7.3% and -7.73%.
Take `Cc1cccc(CN2C[C@@H]3CN(C(=O)NC(C)C)C[C@@H]3C2=O)c1`: the Percent Effect in assay [1] is 0.565%; in assay [2] it was -52.1%.
Regarding `CCN(CC)CC1CN(CCc2ccccc2)Cc2nccn2C1` (stereo not given), the Percent Effect is -4.79% in assay [1] and 4.72% in assay [2].
The like results for `Cc1cc(C)c(CNC(=O)C2CCCN(c3cnccn3)C2)c(=O)[nH]1` (stereo not given) were, in that order, -0.345% and 30.7%.
Taken in the same sequence, the figures for `COc1ccc(OC)c(CNCCc2cc(F)cc3c2OCOC3)c1` were 4.49% and 7.51%.
The like results for `CN(CCn1nc2ccccn2c1=O)CC(=O)NC1CC1` were, in that order, -5.57% and -5.23%.
Turning to `O=C(NCc1ccccc1CN1CCC(O)CC1)Nc1ccncc1`, the Percent Effect in assay [1] is -0.167%; in assay [2], -42%.
The like results for `Cc1nc(C2(NCC(=O)NCCc3cccs3)CCCC2)no1` were, in that order, -3.06% and 8.44%.
Regarding `Cc1nc(CN2C(=O)CCC23CCN(c2ncccn2)CC3)cs1`, the Percent Effect in assay [1] is 4.19%; in assay [2], -30.4%.
Taken in the same sequence, the figures for `COCCN1C[C@@H]2CCCO[C@@H]2[C@H](N(C)Cc2ccco2)C1` were 0.0735% and -6.84%.
The like results for `COCC1CC2(CCN(C(=O)c3cccc(C)c3)CC2)CO1` (stereo not given) were, in that order, -0.131% and -2.68%.
Consider `Fc1ccccc1CN1C[C@@H](OCc2ccncc2)[C@H]2OCCC[C@H]21`, for which the Percent Effect is 2.94% in assay [1] and -45.1% in assay [2].
`CCc1ccc(NC(=O)N2C[C@H]3C[C@H](C(=O)NC)[C@@H](C2)O3)cc1`: the results for the Percent Effect in assay [1] and in assay [2] were 3.34% and -5.17%, respectively.
Regarding `CC(NCc1cccnc1)c1ccc(OCC(=O)NC2CC2)cc1` (stereo not given), the Percent Effect was 4.26% in assay [1] and -1.84% in assay [2].
The like results for `Cc1ccc(CNC(=O)CN2CCN(CC(O)C3CC3)CC2)cc1` (stereo not given) were, in that order, 1.21% and -15.5%.
The like results for `CCC(=O)NC1CCN(c2cccc(CC)c2)CC1` were, in that order, 1.79% and 5.5%.
The like results for `CN(CC(=O)N(C)C1CCCCC1)C1CCc2ccccc21` (stereo not given) were, in that order, 0.433% and 34.7%.
With `CN(CC1COc2ccccc2O1)C(=O)NCCCn1cncn1` (stereo not given), the Percent Effect in assay [1] is 1.57%; in assay [2], 21.4%.
Consider `Cc1nc(N2CCOCC2)nc2c1CCN(C(=O)NC1CCCC1)CC2`, for which the Percent Effect in assay [1] was 2.29%; in assay [2], -52.5%.
In the case of `O=C(NCCNC(=O)N1CCC(c2ccccc2)C1)C1CC1` (stereo not given), the Percent Effect is -0.747% in assay [1] and -19.2% in assay [2].
Taken in the same sequence, the figures for `Cc1ccc(Cn2ccc(NS(C)(=O)=O)n2)cc1` were 2.05% and -19.8%.
Take `COc1cccc(CNC(=O)CC2CSc3ncc(C)c(=O)n32)c1` (stereo not given): the Percent Effect amounted to 1.5% in assay [1] and 6.98% in assay [2].
The like results for `O=C(NCCCOCC1CCCO1)c1cccnc1N1CCCC1` (stereo not given) were, in that order, -1.51% and -14.1%.
The like results for `CC(C)(C)c1ccn(C2(C(=O)O)CCN(c3nccc(N)n3)CC2)n1` were, in that order, 3.12% and -19.9%.
As for `COc1c(CNCCNC(=O)c2ccc(C)cc2)c(C)nn1C`, the Percent Effect was -4.08% in assay [1] and -32.3% in assay [2].
`CCCNC(=O)Cn1nc(C(C)C)c2cnn(C(C)(C)C)c2c1=O`: the results for the Percent Effect in assay [1] and in assay [2] were -6.33% and 8.81%, respectively.
Taken in the same sequence, the figures for `Cn1cc(-c2ncnc3c2CCN(C(=O)N2CCOCC2)CC3)cn1` were -8.2% and -1.95%.
The like results for `CNS(=O)(=O)Cc1ccc(CNC(=O)c2ccc(C)[nH]c2=O)cc1` were, in that order, -0.577% and -39.3%.
Taken in the same sequence, the figures for `CCN(Cc1ccc2c(c1)OCCO2)C(=O)NCc1cc[nH]n1` were 3.66% and 27.9%.
On to `CC(C)c1noc(CCC(=O)NC(C)c2nnc3n2CCCCC3)n1` (stereo not given), for which the Percent Effect was 0.353% in assay [1] and -13.7% in assay [2].
Taken in the same sequence, the figures for `O=C(c1cc(Cl)c2c(c1)OCCO2)N1CCCC(n2cncn2)C1` (stereo not given) were -7.78% and 10.4%.
